The whole screen tested about 5,500 compounds, of which about 2,000 (36%) were called active. Inconclusive results (about 18%) are left out. The list shows a part of the results. Unmarked numbers belong to inactive results. Rule as the data show it: active = normalized growth mostly below about 0.91 (no sharp cut-off); inconclusive = no clear call, values can overlap the other calls; inactive = mostly above about 0.92.
Assay: chemical genetic growth profiling, strain panel (AID 1159580);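 also: tested at 20 µM; growth read once vehicle control cultures reached saturation at 30 °C; 1 = growth at the plate median or of vehicle wells; lower values mean less growth of the strain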
Conditions: growth OD
[1] = S. cerevisiae deletion strains, locus YAL013W, strain DEP1, active compounds read low
[2] = S. cerevisiae deletion strains, locus YBR229C, strain ROT2, active compounds read low
[3] = S. cerevisiae deletion strains, locus YDL101C, strain DUN1, active compounds read low
[4] = S. cerevisiae deletion strains, locus YDL134C, strain PPH21, active compounds read low
[5] = S. cerevisiae deletion strains, locus YDR150W, strain NUM1, active compounds read low
[6] = S. cerevisiae deletion strains, locus YEL061C, strain CIN8, active compounds read low
[7] = S. cerevisiae deletion strains, locus YGR078C, strain PAC10, active compounds read low
[8] = S. cerevisiae deletion strains, locus YHR030C, strain SLT2, active compounds read low
[9] = S. cerevisiae deletion strains, locus YHR087W, strain rtc3, active compounds read low
[10] = S. cerevisiae deletion strains, locus YJR043C, strain POL32, active compounds read low
[11] = S. cerevisiae deletion strains, locus YJR075W, strain HOC1, active compounds read low
[12] = S. cerevisiae deletion strains, locus YLR039C, strain RIC1, active compounds read low
[13] = S. cerevisiae deletion strains, locus YLR058C, strain SHM2 (second series), active compounds read low
[14] = S. cerevisiae deletion strains, locus YLR085C, strain ARP6, active compounds read low
[15] = S. cerevisiae deletion strains, locus YLR262C, strain YPT6, active compounds read low
[16] = S. cerevisiae deletion strains, locus YML094W, strain GIM5, active compounds read low
[17] = S. cerevisiae deletion strains, locus YMR219W, strain ESC1, active compounds read low
[18] = S. cerevisiae deletion strains, locus YMR263W, strain SAP30, active compounds read low
[19] = S. cerevisiae deletion strains, locus YNL153C, strain GIM3, active compounds read low
[20] = S. cerevisiae deletion strains, locus YNL298W, strain CLA4 (second series), active compounds read low
[21] = S. cerevisiae deletion strains, locus YNL322C, strain KRE1, active compounds read low
[22] = S. cerevisiae deletion strains, locus YNR030W, strain Alg12, active compounds read low
[23] = S. cerevisiae deletion strains, locus YOL006C, strain TOP1, active compounds read low
[24] = S. cerevisiae deletion strains, locus YPL055C, strain LGE1, active compounds read low
[25] = S. cerevisiae deletion strains, locus YPL241C, strain CIN2, active compounds read low
[26] = S. cerevisiae deletion strains, locus YPR135W, strain CTF4, active compounds read low
[27] = S. cerevisiae strains, strain wild type, active compounds read low
[28] = S. cerevisiae deletion strains, locus YMR307W, strain GAS1, active compounds read low

SMILES: Cc1ccc(-c2csc(CC#N)n2)cc1C
- normalized growth [1]: 0.987
- normalized growth [2]: 0.961
- normalized growth (S. cerevisiae deletion strains, locus YCL061C, strain MRC1, active compounds read low): 0.912
- normalized growth [3]: 0.963
- normalized growth [4]: 0.977
- normalized growth [5]: 0.989
- normalized growth [6]: 0.951
- normalized growth [7]: 0.951
- normalized growth [8]: 0.716
- normalized growth [9]: 0.97
- normalized growth [10]: 0.97
- normalized growth [11]: 0.914
- normalized growth [12]: 0.774 (active)
- normalized growth [13]: 0.961
- normalized growth [14]: 0.823
- normalized growth [15]: 0.78 (active)
- normalized growth [16]: 0.944
- normalized growth [17]: 0.961
- normalized growth [18]: 0.974
- normalized growth [19]: 0.929
- normalized growth [20]: 0.882
- normalized growth [21]: 0.962
- normalized growth [22]: 0.962
- normalized growth [23]: 0.758
- normalized growth [24]: 0.946
- normalized growth [25]: 0.859
- normalized growth [26]: 0.801
- normalized growth [27]: 0.969

SMILES: S=c1nc2[nH]c3ccccc3c2n[nH]1
- normalized growth [1]: 0.98
- normalized growth [2]: 0.982
- normalized growth [3]: 0.985
- normalized growth [4]: 0.973
- normalized growth [5]: 1.01
- normalized growth [6]: 1
- normalized growth [7]: 0.976
- normalized growth [8]: 0.962
- normalized growth [9]: 1.04
- normalized growth [10]: 0.974
- normalized growth [11]: 1
- normalized growth [12]: 0.996
- normalized growth [13]: 0.99
- normalized growth [14]: 0.927
- normalized growth [15]: 0.995
- normalized growth [16]: 0.978
- normalized growth [17]: 0.994
- normalized growth [18]: 1.03
- normalized growth [19]: 0.977
- normalized growth [20]: 0.944
- normalized growth [21]: 0.991
- normalized growth [22]: 0.972
- normalized growth [23]: 1
- normalized growth [24]: 1
- normalized growth [25]: 0.974
- normalized growth [26]: 0.916
- normalized growth [27]: 0.984

SMILES: CNC(=O)[C@H]1O[C@@H](n2cnc3c(NCc4cccc(I)c4)ncnc32)C(O)[C@H]1O (stereo partly drawn)
- normalized growth (S. cerevisiae deletion strains, locus YAL040C, strain CLN3, active compounds read low): 0.988
- normalized growth (S. cerevisiae deletion strains, locus YCL061C, strain MRC1 (second series), active compounds read low): 0.998
- normalized growth (S. cerevisiae deletion strains, locus YDR363W, strain ESC2, active compounds read low): 1.01
- normalized growth (S. cerevisiae deletion strains, locus YER002W, strain NOP16, active compounds read low): 0.993
- normalized growth [7]: 1.01
- normalized growth [18]: 0.999
- normalized growth [28]: 0.992
- normalized growth (S. cerevisiae deletion strains, locus YNL128W, strain TEP1, active compounds read low): 0.994
- normalized growth (S. cerevisiae deletion strains, locus YNL175C, strain NOP13, active compounds read low): 1.01
- normalized growth (S. cerevisiae deletion strains, locus YNL197C, strain WHI3, active compounds read low): 0.998
- normalized growth (S. cerevisiae deletion strains, locus YNL224C, strain SQS1, active compounds read low): 1.02
- normalized growth [21]: 0.992
- normalized growth (S. cerevisiae deletion strains, locus YOR083W, strain WHI5 (second series), active compounds read low): 0.991
- normalized growth [24]: 1.01
- normalized growth [25]: 1

SMILES: O=C(Nc1cccc(C(F)(F)F)c1)c1cncc(C#Cc2ccccc2)c1
- normalized growth (S. cerevisiae deletion strains, locus YAR019C, strain CDC15, active compounds read low): 0.971
- normalized growth (S. cerevisiae deletion strains, locus YBL105C, strain PKC1, active compounds read low): 0.98
- normalized growth (S. cerevisiae deletion strains, locus YBR135W, strain CKS1, active compounds read low): 0.983
- normalized growth (S. cerevisiae deletion strains, locus YBR136W, strain MEC1, active compounds read low): 0.982
- normalized growth (S. cerevisiae deletion strains, locus YBR160W, strain CDC28, active compounds read low): 0.983
- normalized growth (S. cerevisiae deletion strains, locus YDL017W, strain CDC7, active compounds read low): 0.983
- normalized growth (S. cerevisiae deletion strains, locus YDL028C, strain MPS1, active compounds read low): 0.978
- normalized growth [3]: 0.987
- normalized growth (S. cerevisiae deletion strains, locus YDL108W, strain KIN28, active compounds read low): 0.984
- normalized growth (S. cerevisiae deletion strains, locus YDL132W, strain cdc53, active compounds read low): 0.983
- normalized growth (S. cerevisiae deletion strains, locus YDL214C, strain PRR2, active compounds read low): 0.905
- normalized growth (S. cerevisiae deletion strains, locus YDR052C, strain DBF4, active compounds read low): 0.983
- normalized growth (S. cerevisiae deletion strains, locus YDR054C, strain cdc34, active compounds read low): 0.963
- normalized growth (S. cerevisiae deletion strains, locus YDR226W, strain ADK1, active compounds read low): 0.973
- normalized growth (S. cerevisiae deletion strains, locus YDR477W, strain SNF1, active compounds read low): 0.929
- normalized growth (S. cerevisiae deletion strains, locus YER123W, strain YCK3, active compounds read low): 0.809
- normalized growth (S. cerevisiae deletion strains, locus YER133W, strain GLC7, active compounds read low): 0.936
- normalized growth (S. cerevisiae deletion strains, locus YFL009W, strain cdc4, active compounds read low): 0.968
- normalized growth (S. cerevisiae deletion strains, locus YFL029C, strain CAK1, active compounds read low): 0.97
- normalized growth (S. cerevisiae deletion strains, locus YFR003C, strain YPI1, active compounds read low): 0.983
- normalized growth (S. cerevisiae deletion strains, locus YFR019W, strain FAB1, active compounds read low): 0.862
- normalized growth (S. cerevisiae deletion strains, locus YFR028C, strain CDC14, active compounds read low): 0.969
- normalized growth (S. cerevisiae deletion strains, locus YGR040W, strain KSS1, active compounds read low): 0.89
- normalized growth (S. cerevisiae deletion strains, locus YGR052W, strain FMP48, active compounds read low): 0.977
- normalized growth (S. cerevisiae deletion strains, locus YGR092W, strain DBF2, active compounds read low): 0.826
- normalized growth [8]: 0.847 (active)
- normalized growth (S. cerevisiae deletion strains, locus YHR079C, strain IRE1, active compounds read low): 0.854
- normalized growth (S. cerevisiae deletion strains, locus YHR082C, strain KSP1, active compounds read low): 0.905
- normalized growth (S. cerevisiae deletion strains, locus YHR205W, strain SCH9, active compounds read low): 0.776
- normalized growth (S. cerevisiae deletion strains, locus YIL147C, strain SLN1, active compounds read low): 0.98
- normalized growth (S. cerevisiae deletion strains, locus YJL095W, strain BCK1, active compounds read low): 0.903
- normalized growth (S. cerevisiae deletion strains, locus YJL128C, strain PBS2, active compounds read low): 0.978
- normalized growth (S. cerevisiae deletion strains, locus YJL157C, strain FAR1, active compounds read low): 0.878
- normalized growth (S. cerevisiae deletion strains, locus YJR016C, strain ILV3, active compounds read low): 0.983
- normalized growth (S. cerevisiae deletion strains, locus YJR066W, strain TOR1 (second series), active compounds read low): 0.905
- normalized growth (S. cerevisiae deletion strains, locus YJR066W, strain TOR1, active compounds read low): 0.865
- normalized growth (S. cerevisiae deletion strains, locus YKL048C, strain ELM1, active compounds read low): 0.877
- normalized growth (S. cerevisiae deletion strains, locus YKL067W, strain YNK1, active compounds read low): 0.901
- normalized growth (S. cerevisiae deletion strains, locus YKL101W, strain HSL1, active compounds read low): 0.883
- normalized growth (S. cerevisiae deletion strains, locus YKL193C, strain SDS22, active compounds read low): 0.982
- normalized growth (S. cerevisiae deletion strains, locus YKL203C, strain TOR2, active compounds read low): 0.937
- normalized growth (S. cerevisiae deletion strains, locus YLR113W, strain HOG1, active compounds read low): 0.902
- normalized growth (S. cerevisiae deletion strains, locus YLR133W, strain CKI1, active compounds read low): 0.868
- normalized growth (S. cerevisiae deletion strains, locus YLR403W, strain SFP1, active compounds read low): 0.843
- normalized growth (S. cerevisiae deletion strains, locus YML070W, strain DAK1, active compounds read low): 0.914
- normalized growth (S. cerevisiae deletion strains, locus YMR001C, strain CDC5, active compounds read low): 0.98
- normalized growth (S. cerevisiae deletion strains, locus YMR205C, strain PFK2 (second series), active compounds read low): 0.935
- normalized growth (S. cerevisiae deletion strains, locus YMR277W, strain FCP1, active compounds read low): 0.975
- normalized growth (S. cerevisiae deletion strains, locus YNL006W, strain LST8, active compounds read low): 0.981
- normalized growth (S. cerevisiae deletion strains, locus YNL020C, strain ARK1, active compounds read low): 0.853
- normalized growth (S. cerevisiae deletion strains, locus YNL161W, strain CBK1, active compounds read low): 0.985
- normalized growth (S. cerevisiae deletion strains, locus YNL183C, strain NPR1, active compounds read low): 0.919
- normalized growth (S. cerevisiae deletion strains, locus YNL207W, strain RIO2, active compounds read low): 0.99
- normalized growth (S. cerevisiae deletion strains, locus YNL222W, strain SSU72, active compounds read low): 0.978
- normalized growth (S. cerevisiae deletion strains, locus YNL307C, strain MCK1 (second series), active compounds read low): 0.77
- normalized growth (S. cerevisiae deletion strains, locus YOL078W, strain AVO1, active compounds read low): 0.977
- normalized growth (S. cerevisiae deletion strains, locus YOL136C, strain PFK27, active compounds read low): 0.899
- normalized growth (S. cerevisiae deletion strains, locus YOR061W, strain CKA2, active compounds read low): 0.875
- normalized growth (S. cerevisiae deletion strains, locus YOR119C, strain RIO1, active compounds read low): 0.977
- normalized growth (S. cerevisiae deletion strains, locus YOR231W, strain MKK1, active compounds read low): 0.915
- normalized growth (S. cerevisiae deletion strains, locus YOR329C, strain SCD5, active compounds read low): 0.981
- normalized growth (S. cerevisiae deletion strains, locus YPL031C, strain PHO85, active compounds read low): 0.916
- normalized growth (S. cerevisiae deletion strains, locus YPL153C, strain RAD53, active compounds read low): 0.921
- normalized growth (S. cerevisiae deletion strains, locus YPL204W, strain HRR25, active compounds read low): 0.883
- normalized growth (S. cerevisiae deletion strains, locus YPL209C, strain IPL1, active compounds read low): 0.988
- normalized growth (S. cerevisiae deletion strains, locus YPL256C, strain CLN2, active compounds read low): 0.897
- normalized growth (S. cerevisiae deletion strains, locus YPR025C, strain CCL1, active compounds read low): 0.977
- normalized growth (S. cerevisiae deletion strains, locus YPR106W, strain ISR1, active compounds read low): 0.977
- normalized growth (S. cerevisiae deletion strains, locus YPR111W, strain DBF20, active compounds read low): 0.964
- normalized growth (S. cerevisiae deletion strains, strain NNK1, active compounds read low): 0.974
- normalized growth (S. cerevisiae deletion strains, strain TSCII, active compounds read low): 0.989

SMILES: O=C(O)c1cncc(C#Cc2ccccc2)c1
- normalized growth [1]: 0.982
- normalized growth [2]: 0.976
- normalized growth [3]: 0.991
- normalized growth [4]: 1.01
- normalized growth [5]: 1.01
- normalized growth [6]: 1
- normalized growth [7]: 0.957
- normalized growth (S. cerevisiae deletion strains, locus YGR229C, strain SMI1, active compounds read low): 0.957
- normalized growth [8]: 0.956
- normalized growth [9]: 1
- normalized growth [10]: 0.957
- normalized growth [11]: 0.961
- normalized growth [12]: 0.976
- normalized growth [13]: 0.949
- normalized growth [14]: 1.04
- normalized growth [15]: 0.996
- normalized growth [16]: 1.02
- normalized growth [17]: 0.972
- normalized growth [18]: 0.981
- normalized growth [28]: 1.03
- normalized growth [19]: 0.931
- normalized growth [20]: 0.991
- normalized growth [21]: 0.971
- normalized growth [22]: 0.989
- normalized growth [24]: 1
- normalized growth [25]: 1.01
- normalized growth [26]: 0.935
